“And” between values parts separate entries of the source, which are not always exact repeats. Equal values may be shown once. The whole screen tested about 5,500 compounds, of which about 2,000 (36%) were called active. Not shown: some 18% with an inconclusive outcome. Cut-off read from the data, not from the text of the source: active = normalized growth mostly below about 0.91 (no sharp cut-off); inconclusive = no clear call, values can overlap the other calls; inactive = mostly above about 0.92. This is one part of the list.
Assay: chemical genetic growth profiling, strain panel (AID 1159580);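 note: tested at 20 µM; growth read once vehicle control cultures reached saturation at 30 °C; 1 = growth at the plate median or of vehicle wells; lower values mean less growth of the strain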
Details: S. cerevisiae deletion strains, growth OD

Measured: normalized growth

CCC(=O)O[C@H]1CCC2C3CCC4=CC(=O)CC[C@]4(C)C3CC[C@@]21C (some centres not stated)
0.724 (active) and 0.95 (inactive): locus YJL095W, strain BCK1, stronger effect = lower value
active: locus YAL013W, strain DEP1, stronger effect = lower value 0.792 | locus YAL030W, strain snc1, stronger effect = lower value 0.924 | locus YBL061C, strain skt5, stronger effect = lower value 0.866 | locus YBR009C, strain hhf1, stronger effect = lower value 0.883 | locus YBR021W, strain FUR4, stronger effect = lower value 0.782 | locus YBR023C, strain chs3, stronger effect = lower value 0.868 | locus YCL011C, strain gbp2, stronger effect = lower value 0.843 | locus YCL016C, strain dcc1, stronger effect = lower value 0.905 | locus YCL029C, strain bik1, stronger effect = lower value 0.857 | locus YDL074C, strain BRE1, stronger effect = lower value 0.76 | locus YDR137W, strain rgp1, stronger effect = lower value 0.689 | locus YDR159W, strain sac3, stronger effect = lower value 0.796 | locus YDR162C, strain NBP2, stronger effect = lower value 0.808 | locus YDR318W, strain mcm21, stronger effect = lower value 0.901 | locus YDR392W, strain spt3, stronger effect = lower value 0.213 | locus YDR502C, strain sam2, stronger effect = lower value 0.919 | locus YER016W, strain bim1, stronger effect = lower value 0.879 | locus YER155C, strain BEM2 (second series), stronger effect = lower value 0.777 | locus YER155C, strain BEM2, stronger effect = lower value 0.873 | locus YGL086W, strain mad1, stronger effect = lower value 0.873 | locus YGL173C, strain kem1, stronger effect = lower value 0.887 | locus YGL253W, strain hxk2, stronger effect = lower value 0.872 | locus YHR142W, strain chs7, stronger effect = lower value 0.737 | locus YJL095W, strain BCK1 (second series), stronger effect = lower value 0.77 | locus YJL129C, strain trk1, stronger effect = lower value 0.781 | locus YJL164C, strain tpk1, stronger effect = lower value 0.893 | locus YJL166W, strain qcr8, stronger effect = lower value 0.865 | locus YJL187C, strain SWE1, stronger effect = lower value 0.907
inactive: locus YAL021C, strain ccr4, stronger effect = lower value 0.979 | locus YAL026C, strain drs2, stronger effect = lower value 0.959 | locus YBR171W, strain sec66, stronger effect = lower value 0.925 | locus YBR229C, strain ROT2, stronger effect = lower value 0.969 | locus YBR231C, strain swc5, stronger effect = lower value 0.952 | locus YBR279W, strain paf1, stronger effect = lower value 0.959 | locus YCL069W, strain vba3, stronger effect = lower value 0.962 | locus YCR088W, strain abp1, stronger effect = lower value 0.957 | locus YDL005C, strain med2, stronger effect = lower value 0.949 | locus YDL035C, strain GPR1, stronger effect = lower value 0.892 | locus YDL040C, strain nat1, stronger effect = lower value 0.946 | locus YDL101C, strain DUN1, stronger effect = lower value 0.95 | locus YDL185W, strain tfp1, stronger effect = lower value 1 | locus YDL192W, strain arf1, stronger effect = lower value 0.985 | locus YDR001C, strain nth1, stronger effect = lower value 0.962 | locus YDR069C, strain doa4, stronger effect = lower value 0.924 | locus YDR101C, strain arx1, stronger effect = lower value 0.957 | locus YDR195W, strain ref2 0.993 | locus YDR297W, strain sur2, stronger effect = lower value 0.968 | locus YDR334W, strain swr1, stronger effect = lower value 0.952 | locus YDR335W, strain msn5, stronger effect = lower value 0.934 | locus YDR388W, stronger effect = lower value 0.981 | locus YEL003W, strain gim4, stronger effect = lower value 0.943 | locus YEL037C, strain rad23, stronger effect = lower value 0.96 | locus YEL061C, strain CIN8 (second series), stronger effect = lower value 0.968 | locus YEL061C, strain CIN8, stronger effect = lower value 0.933 | locus YER015W, strain faa2, stronger effect = lower value 0.954 | locus YER110C, stronger effect = lower value 0.998 | locus YER111C, strain swi4, stronger effect = lower value 0.928 | locus YER167W, strain BCK2, stronger effect = lower value 0.909 | locus YFR010W, strain ubp6, stronger effect = lower value 0.992 | locus YGL078C, strain dbp3, stronger effect = lower value 0.984 | locus YGL167C, strain pmr1, stronger effect = lower value 0.928 | locus YGL227W, strain vid30, stronger effect = lower value 0.949 | locus YGL240W, strain doc1, stronger effect = lower value 0.928 | locus YGL248W, strain PDE1, stronger effect = lower value 0.916 | locus YGR135W, strain pre9, stronger effect = lower value 0.969 | locus YGR229C, strain SMI1, stronger effect = lower value 0.821 | locus YGR252W, strain gcn5, stronger effect = lower value 0.872 | locus YHR013C, strain ard1, stronger effect = lower value 1.02 | locus YHR027C, strain rpn1, stronger effect = lower value 0.967 | locus YHR079C, strain IRE1 (second series), stronger effect = lower value 0.981 | locus YHR079C, strain IRE1, stronger effect = lower value 0.896 | locus YHR094C, strain hxt1, stronger effect = lower value 0.982 | locus YHR129C, strain ARP1, stronger effect = lower value 0.943 | locus YHR200W, strain rpn10, stronger effect = lower value 0.943 | locus YIL066C, strain RNR3, stronger effect = lower value 0.878 | locus YIL073C, strain SPO22, stronger effect = lower value 0.807 | locus YIL125W, strain kgd1, stronger effect = lower value 0.975 | locus YIR030C, strain dcg1, stronger effect = lower value 0.991 | locus YJL092W, strain hpr5, stronger effect = lower value 0.929 | locus YJL115W, strain asf1, stronger effect = lower value 0.945 | locus YJL134W, strain LCB3, stronger effect = lower value 0.978 | locus YJL154C, strain vps35, stronger effect = lower value 0.943 | locus YJL168C, strain set2, stronger effect = lower value 0.983 | locus YJL187C, strain SWE1 (second series), stronger effect = lower value 0.951 | locus YJR043C, strain POL32, stronger effect = lower value 0.928
0.889 (active) and 0.906 (inactive): locus YHR030C, strain SLT2, stronger effect = lower value

From PubChem BioAssay AID1159580 (chemical genetic matrix, 2015)
